Results reported in paper PMC11062922 (Nature Chemical Biology, 2023).
Where two headings read alike, the source gives them in different places.

Legend:
Design in all cases: species or system human, MV4-11 + K-562 + COLO205 + SK-N-BE2 + OVCAR-8
[1] = test system: CDK7; conditions: read-out: apparent Kd, compound concentrations: 100 nM and 1000 nM (sheet 'Samples'), n = 1
[2] = test system: ERCC2; conditions: read-out: apparent Kd, compound concentrations: 100 nM and 1000 nM (sheet 'Samples'), n = 1
[3] = test system: FER; conditions: read-out: apparent Kd, compound concentrations: 100 nM and 1000 nM (sheet 'Samples'), n = 1
[4] = test system: PTK2B; conditions: read-out: apparent Kd, compound concentrations: 100 nM and 1000 nM (sheet 'Samples'), n = 1
[5] = test system: PTK2; conditions: read-out: apparent Kd, compound concentrations: 100 nM and 1000 nM (sheet 'Samples'), n = 1
[6] = test system: RPS6KA6; conditions: read-out: apparent Kd, compound concentrations: 100 nM and 1000 nM (sheet 'Samples'), n = 1
[7] = test system: TNK2; conditions: read-out: apparent Kd, n = 1
[8] = test system: STK10; conditions: read-out: apparent Kd, n = 1
[9] = test system: CDKL5; conditions: read-out: apparent Kd, n = 1
[10] = test system: LATS1; conditions: read-out: apparent Kd, n = 1
[11] = test system: MARK4; conditions: read-out: apparent Kd, n = 1
[12] = test system: MYLK3; conditions: read-out: apparent Kd, n = 1
[13] = test system: PLK4; conditions: read-out: apparent Kd; compound concentrations:100 nM and 1000 nM (sheet 'Samples'); n = 1
[14] = test system: PRKD2; conditions: read-out: apparent Kd, n = 1
[15] = test system: PRKD3; conditions: read-out: apparent Kd, n = 1
[16] = test system: FLT3; conditions: read-out: apparent Kd, n = 1
[17] = test system: DYRK1A; conditions: read-out: apparent Kd, n = 1
[18] = test system: PRKCD; conditions: read-out: apparent Kd, n = 1
[19] = test system: PRKCQ; conditions: read-out: apparent Kd, n = 1
[20] = compound concentrations:100 nM and 1000 nM (sheet 'Samples')

## Cn1cc(C2=C(c3ccc(OC[C@@H](O)CO)cc3)C(=O)NC2=O)c2ccccc21 [RO3208546-000]
[1]; CATDS: 4.6127698813653598E-2
  potency estimated from few doses: 768 nM
[2]; CATDS: 5.3996089618989399E-2
  potency estimated from few doses: 559 nM
[3]; CATDS: 5.24891250459407E-2
  potency estimated from few doses: 590 nM
[4]; CATDS: 4.1151087302781601E-2
  potency estimated from few doses: 996 nM
[5]; CATDS: 4.2596941934388698E-2
  potency estimated from few doses: 918 nM
[6]; CATDS: 5.0913712031047997E-2
  potency estimated from few doses: 626 nM
[7]; compound concentrations: 100 nM and 1000 nM (sheet 'Samples'), CATDS: 6.2991293235435897E-2
  potency estimated from few doses: 422 nM

## CC(C)N1CC(=O)N(C)c2cnc(Nc3cccc(S(=O)(=O)CCN4CCOCC4)c3)nc21 [BI00009348]
[8]; compound concentrations: 100 nM and 1000 nM (sheet 'Samples'), CATDS: 5.40109770146803E-2
  potency estimated from few doses: 1450 nM

## Cn1cc(C2=C(c3c(S(C)=O)n(C)c4ccccc34)C(=O)NC2=O)c2ccccc21 (stereo not shown) [RO0317379-000]
[9]; compound concentrations: 100 nM and 1000 nM (sheet 'Samples'), CATDS: 0.106131192264054
  potency estimated from few doses: 1600 nM

## O=C(Nc1n[nH]c2nc(-c3ccccc3O)ccc12)C1CC1 [SB-711880]
[9]; [20]
  potency estimated from few doses: 1450 nM
[10]; [20]
  potency estimated from few doses: 1030 nM
[11]; [20]
  potency estimated from few doses: 1680 nM
[12]; [20]
  potency estimated from few doses: 219 nM
[13]
  potency estimated from few doses: 867 nM
[14]; [20]
  potency estimated from few doses: 712 nM
[15]; [20]
  potency estimated from few doses: 570 nM
[8]; [20]
  potency estimated from few doses: 1200 nM
[7]; [20]
  potency estimated from few doses: 517 nM

## COc1ccc(Nc2nccc(NCCNC(=O)Nc3cc(C)ccc3C)n2)cc1 [GSK1379899A]
[2]; CATDS: 4.8239081355384503E-2
  potency estimated from few doses: 1270 nM
[3]; CATDS: 5.8591090270846503E-2
  potency estimated from few doses: 821 nM
[14]; compound concentrations: 100 nM and 1000 nM (sheet 'Samples'), CATDS: 5.1330821571124501E-2
  potency estimated from few doses: 1100 nM
[4]; CATDS: 5.6831578265935698E-2
  potency estimated from few doses: 876 nM
[6]; CATDS: 5.53882917247734E-2
  potency estimated from few doses: 926 nM

## COc1cc[nH]c1/C=C1\C(=O)Nc2ccc(F)c(I)c21 [RO0281567-000]
[16]; compound concentrations: 100 nM and 1000 nM (sheet 'Samples'), CATDS: 0.206841572593601
  potency estimated from few doses: 374 nM
[12]; compound concentrations: 100 nM and 1000 nM (sheet 'Samples'), CATDS: 0.10963488486357401
  potency estimated from few doses: 1520 nM

## CCn1c(-c2nonc2N)nc2cncc(C(=O)N3CC[C@H](N)C3)c21.Cl [SB-772077-B]
[17]; [20]
  potency estimated from few doses: 1520 nM
[18]; [20]
  potency estimated from few doses: 843 nM

## Nc1nccc(-c2ccc3c(N)n[nH]c3c2)n1 [GSK1034945A]
[17]; [20]
  potency estimated from few doses: 117 nM
[11]; [20]
  potency estimated from few doses: 1790 nM
[12]; [20]
  potency estimated from few doses: 65.5 nM
[14]; [20]
  potency estimated from few doses: 2030 nM
[8]; [20]
  potency estimated from few doses: 1120 nM

## O=C1N=C(N[C@H](CO)c2ccccc2)S/C1=C\c1ccc2ncccc2c1 [RO4554339-000]
[12]; compound concentrations: 100 nM and 1000 nM (sheet 'Samples'), CATDS: 0.15441229792148201
  potency estimated from few doses: 303 nM
[14]; compound concentrations: 100 nM and 1000 nM (sheet 'Samples'), CATDS: 0.111650130871897
  potency estimated from few doses: 671 nM

## NS(=O)(=O)c1ccc(N/N=C2\C(=O)Nc3ccc(-c4cnco4)cc32)cc1 [GW276655_KCGS]
[12]; [20]
  potency estimated from few doses: 988 nM

## CC(C)(CO)CNC(=O)c1ccc2c(c1)/C(=N/Nc1ccc(S(N)(=O)=O)cc1)C(=O)N2 [GW301784X]
[9]; [20]
  potency estimated from few doses: 172 nM

## O=C1N=C(N[C@@H](CO)Cc2ccccc2)S/C1=C\c1ccc2ncccc2c1 [RO4509200-000]
[9]; compound concentrations: 100 nM and 1000 nM (sheet 'Samples'), CATDS: 0.117206813575506
  potency estimated from few doses: 975 nM
[17]; compound concentrations: 100 nM and 1000 nM (sheet 'Samples'), CATDS: 0.168916103718072
  potency estimated from few doses: 440 nM

## CCn1c(-c2nonc2N)nc2cncc(Br)c21 [SB-738004]
[17]; [20]
  potency estimated from few doses: 717 nM
[16]; [20]
  potency estimated from few doses: 1190 nM
[18]; [20]
  potency estimated from few doses: 649 nM
[19]; [20]
  potency estimated from few doses: 2390 nM

## O=C1N=C(NCCc2cccs2)S/C1=C\c1ccc2ncccc2c1 [RO4508348-000]
[17]; compound concentrations: 100 nM and 1000 nM (sheet 'Samples'), CATDS: 0.139481417923777
  potency estimated from few doses: 734 nM
[16]; compound concentrations: 100 nM and 1000 nM (sheet 'Samples'), CATDS: 0.15045749947439399
  potency estimated from few doses: 638 nM

## CNCC1CCn2c(c(C3=C(c4cn(C)c5ccccc45)C(=O)NC3=O)c3ccccc32)C1 (stereo not shown) [RO0318676-000]
[1]; CATDS: 3.3814045459066702E-2
  potency estimated from few doses: 945 nM
[2]; CATDS: 3.3447385930038299E-2
  potency estimated from few doses: 976 nM
[3]; CATDS: 3.4006049633961401E-2
  potency estimated from few doses: 929 nM
[18]; compound concentrations: 100 nM and 1000 nM (sheet 'Samples'), CATDS: 0.12623439225341199
  potency estimated from few doses: 48.7 nM
[19]; compound concentrations: 100 nM and 1000 nM (sheet 'Samples'), CATDS: 0.111424858077941
  potency estimated from few doses: 61.3 nM
[4]; CATDS: 3.5074234548869702E-2
  potency estimated from few doses: 849 nM
[6]; CATDS: 8.7281654841073406E-2
  potency estimated from few doses: 98.7 nM
[7]; compound concentrations: 100 nM and 1000 nM (sheet 'Samples'), CATDS: 3.7292246432418498E-2
  potency estimated from few doses: 715 nM

## COc1cccc(C2=C(c3c(C)n(C)c4ccccc34)C(=O)NC2=O)c1 [RO3300167-000]
[10]; compound concentrations: 100 nM and 1000 nM (sheet 'Samples'), CATDS: 7.6284475672850502E-2
  potency estimated from few doses: 1700 nM
[11]; compound concentrations: 100 nM and 1000 nM (sheet 'Samples'), CATDS: 8.0513919134026293E-2
  potency estimated from few doses: 1480 nM
[14]; compound concentrations: 100 nM and 1000 nM (sheet 'Samples'), CATDS: 8.0855416148342393E-2
  potency estimated from few doses: 1470 nM
[15]; compound concentrations: 100 nM and 1000 nM (sheet 'Samples'), CATDS: 7.4607672697658597E-2
  potency estimated from few doses: 1800 nM

## O=C1N=C(NCCc2ccccc2Cl)S/C1=C\c1ccc2ncccc2c1 [RO4498484-000]
[9]; compound concentrations: 100 nM and 1000 nM (sheet 'Samples'), CATDS: 6.1493092563951302E-2
  potency estimated from few doses: 1600 nM
[17]; compound concentrations: 100 nM and 1000 nM (sheet 'Samples'), CATDS: 8.1161352179904903E-2
  potency estimated from few doses: 673 nM
[16]; compound concentrations: 100 nM and 1000 nM (sheet 'Samples'), CATDS: 6.2849399961882796E-2
  potency estimated from few doses: 1470 nM

## CCC(CC)(CC)n1cnc2c(N)ncnc21 [SKF-97620]
[5]; CATDS: 2.8719302746770599E-2
  potency estimated from few doses: 1140 nM

## COc1ccccc1CNC1=NC(=O)/C(=C/c2ccc3ncccc3c2)S1 [RO4503315-000]
[17]; compound concentrations: 100 nM and 1000 nM (sheet 'Samples'), CATDS: 8.6327639243549595E-2
  potency estimated from few doses: 596 nM
